PubChem BioAssay AID1159580 (chemical genetic matrix, 2015)
The whole screen tested about 5,500 compounds, of which about 2,000 (36%) were called active. Not shown: some 18% with an inconclusive outcome. Rule as the data show it: active = normalized growth mostly below about 0.91 (no sharp cut-off); inconclusive = no clear call, values can overlap the other calls; inactive = mostly above about 0.92. Some of the results follow.

Assay: chemical genetic growth profiling, strain panel (AID 1159580);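 also: tested at 20 µM; growth read once vehicle control cultures reached saturation at 30 °C; 1 = growth at the plate median or of vehicle wells; lower values mean less growth of the strain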
Conditions: S. cerevisiae deletion strains, growth OD

Measured: normalized growth

C/C(Cc1nnn(-c2cc(C)on2)n1)=N/OC(=O)Nc1ccc(Cl)cc1
active: locus YHR030C, strain SLT2, hits give low values 0.733 | locus YJR066W, strain TOR1 (second series), hits give low values 0.6 | locus YLR113W, strain HOG1, hits give low values 0.826
inactive: locus YAR019C, strain CDC15, hits give low values 0.989 | locus YBL105C, strain PKC1, hits give low values 0.978 | locus YBR135W, strain CKS1, hits give low values 0.988 | locus YBR136W, strain MEC1, hits give low values 0.985 | locus YBR160W, strain CDC28, hits give low values 0.993 | locus YDL017W, strain CDC7, hits give low values 0.974 | locus YDL028C, strain MPS1, hits give low values 0.989 | locus YDL101C, strain DUN1, hits give low values 1 | locus YDL108W, strain KIN28, hits give low values 0.982 | locus YDL132W, strain cdc53, hits give low values 0.975 | locus YDL214C, strain PRR2, hits give low values 0.956 | locus YDR052C, strain DBF4, hits give low values 0.988 | locus YDR054C, strain cdc34, hits give low values 0.975 | locus YDR226W, strain ADK1, hits give low values 0.97 | locus YDR477W, strain SNF1, hits give low values 0.899 | locus YER123W, strain YCK3, hits give low values 0.954 | locus YER133W, strain GLC7, hits give low values 0.95 | locus YFL009W, strain cdc4, hits give low values 0.98 | locus YFL029C, strain CAK1, hits give low values 0.992 | locus YFR003C, strain YPI1, hits give low values 0.979 | locus YFR019W, strain FAB1, hits give low values 0.989 | locus YFR028C, strain CDC14, hits give low values 0.975 | locus YGR040W, strain KSS1, hits give low values 0.941 | locus YGR052W, strain FMP48, hits give low values 0.971 | locus YGR092W, strain DBF2, hits give low values 0.877 | locus YHR079C, strain IRE1, hits give low values 0.754 | locus YHR082C, strain KSP1, hits give low values 1.05 | locus YHR205W, strain SCH9, hits give low values 0.787 | locus YIL147C, strain SLN1, hits give low values 0.973 | locus YJL095W, strain BCK1, hits give low values 0.793 | locus YJL128C, strain PBS2, hits give low values 0.921 | locus YJL157C, strain FAR1, hits give low values 0.956 | locus YJR016C, strain ILV3, hits give low values 0.977 | locus YJR066W, strain TOR1, hits give low values 0.992 | locus YKL048C, strain ELM1, hits give low values 0.994 | locus YKL067W, strain YNK1, hits give low values 0.946 | locus YKL101W, strain HSL1, hits give low values 0.929 | locus YKL193C, strain SDS22, hits give low values 0.977 | locus YKL203C, strain TOR2, hits give low values 1.03 | locus YLR133W, strain CKI1, hits give low values 0.96 | locus YLR403W, strain SFP1, hits give low values 0.933 | locus YML070W, strain DAK1, hits give low values 0.944 | locus YMR001C, strain CDC5, hits give low values 0.983 | locus YMR205C, strain PFK2 (second series), hits give low values 0.936 | locus YMR277W, strain FCP1, hits give low values 0.978 | locus YNL006W, strain LST8, hits give low values 0.98 | locus YNL020C, strain ARK1, hits give low values 0.923 | locus YNL161W, strain CBK1, hits give low values 0.973 | locus YNL183C, strain NPR1, hits give low values 0.977 | locus YNL207W, strain RIO2, hits give low values 0.981 | locus YNL222W, strain SSU72, hits give low values 0.993 | locus YNL307C, strain MCK1 (second series), hits give low values 0.907 | locus YOL078W, strain AVO1, hits give low values 0.986 | locus YOL136C, strain PFK27, hits give low values 0.946 | locus YOR061W, strain CKA2, hits give low values 0.988 | locus YOR119C, strain RIO1, hits give low values 1.01 | locus YOR231W, strain MKK1, hits give low values 0.954 | locus YOR329C, strain SCD5, hits give low values 0.982 | locus YPL031C, strain PHO85, hits give low values 0.924 | locus YPL153C, strain RAD53, hits give low values 0.953 | locus YPL204W, strain HRR25, hits give low values 0.954 | locus YPL209C, strain IPL1, hits give low values 0.985 | locus YPL256C, strain CLN2, hits give low values 0.86 | locus YPR025C, strain CCL1, hits give low values 0.991 | locus YPR106W, strain ISR1, hits give low values 0.98 | locus YPR111W, strain DBF20, hits give low values 0.975 | strain NNK1, hits give low values 0.967 | strain TSCII, hits give low values 0.98
